PubChem BioAssay (EPA / NIEHS)
Records with an inconclusive call do not appear. Activity calls are given as the source filed them. How the source made its calls, unless noted: active means hit-call score of the fitted dose curve at least 0.9, where 1 is the maximum; inactive means score below 0.9.

Assays:
[1] = molecular target: Paired box protein Pax-6 (Homo sapiens) (UniProt P26367); assay: ATG_Pax6_CIS: Attagene CIS-FACTORIAL HepG2 Assay for human Paired Box 6 (PAX6) (AID 2282956); details: HepG2 CIS-FACTORIAL PAX6 reporter transcription, RNA readout; actives raise or lower the signal
Chain of Paired box protein Pax-6 (Homo sapiens) (P26367 whole entry, looked up): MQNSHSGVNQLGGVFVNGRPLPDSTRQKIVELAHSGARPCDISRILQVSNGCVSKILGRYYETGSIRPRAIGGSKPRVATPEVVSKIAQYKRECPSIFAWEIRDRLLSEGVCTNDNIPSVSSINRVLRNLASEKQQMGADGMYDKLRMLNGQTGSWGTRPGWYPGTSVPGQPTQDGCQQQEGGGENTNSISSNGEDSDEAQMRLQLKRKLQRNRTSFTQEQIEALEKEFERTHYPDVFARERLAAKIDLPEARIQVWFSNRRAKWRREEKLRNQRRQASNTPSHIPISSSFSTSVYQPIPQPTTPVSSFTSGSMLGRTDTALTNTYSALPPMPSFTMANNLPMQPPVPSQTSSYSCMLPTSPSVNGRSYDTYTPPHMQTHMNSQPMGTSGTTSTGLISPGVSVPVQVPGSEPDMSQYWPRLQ
Summary of the method: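 Transient MRTU transfection of HepG2 → compound exposure 24 h → TriZol RNA, oligo(dT) RT → PCR, 6-FAM primer extension, HpaI cut → capillary electrophoresis; activity fitted both directions against DMSO.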

[2] = ATG_PXRE_CIS: Attagene CIS-FACTORIAL HepG2 Assay for human Pregnane X Receptor Element (PXRE) (AID 2282957); details: HepG2 Attagene CIS-FACTORIAL PXRE reporter, mRNA; actives raise or lower the signal
Summary of the method: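 Cis-element reporter mRNA in human hepatoma HepG2 cells is measured 24 h post-dosing by RT-PCR, primer-extension labeling and capillary electrophoresis; gain or loss of signal is fitted relative to DMSO.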

[3] = ATG_PPRE_CIS: Attagene CIS-FACTORIAL HepG2 Assay for human Peroxisome Proliferator-activated Response Element (PPRE) (AID 2282958); details: HepG2 PPRE cis-element reporter, Attagene transcription factor profiling; actives raise or lower the signal
Summary of the method: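 Endogenous PPRE-driven transcription is measured in HepG2 cells carrying transfected multi-reporter constructs. Reporter transcripts are quantified by RT-PCR, HpaI digestion and capillary electrophoresis 24 h after dosing. DMSO baseline, bidirectional fit.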

[4] = ATG_RORE_CIS: Attagene CIS-FACTORIAL HepG2 Assay for human RAR-related Orphan Receptor Element (RORE) (AID 2282959); details: HepG2 Attagene cis-factorial RORE reporter, mRNA; actives raise or lower the signal
Summary of the method: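 RORE reporter transcripts reflecting endogenous factor activity were read after 24 h compound exposure of transfected HepG2 cells, using reverse transcription, PCR, fluorescent labelling and capillary electrophoresis sizing. Gain or loss fitted against DMSO.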

[5] = ATG_Sox_CIS: Attagene CIS-FACTORIAL HepG2 Assay for human SRY-box transcription factor (SOX) (AID 2282960); details: HepG2 Attagene cis-factorial SOX reporter, mRNA; actives raise or lower the signal
Summary of the method: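 Reporter transcripts, measured by RT-PCR and capillary electrophoresis of labelled fragments, report endogenous SOX transcription factor activity. Transiently transfected human HepG2 cells receive chemical for 24 h; changes in either direction are fitted relative to DMSO.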

[6] = molecular target: Transcription factor Sp1 (Homo sapiens) (UniProt P08047); assay: ATG_Sp1_CIS: Attagene CIS-FACTORIAL HepG2 Assay for human Specificity Protein 1 (Sp1) (AID 2282961); details: HepG2 Sp1 cis-reporter transcription, actives raise or lower the signal
Chain of Transcription factor Sp1 (Homo sapiens) (P08047 whole entry, looked up): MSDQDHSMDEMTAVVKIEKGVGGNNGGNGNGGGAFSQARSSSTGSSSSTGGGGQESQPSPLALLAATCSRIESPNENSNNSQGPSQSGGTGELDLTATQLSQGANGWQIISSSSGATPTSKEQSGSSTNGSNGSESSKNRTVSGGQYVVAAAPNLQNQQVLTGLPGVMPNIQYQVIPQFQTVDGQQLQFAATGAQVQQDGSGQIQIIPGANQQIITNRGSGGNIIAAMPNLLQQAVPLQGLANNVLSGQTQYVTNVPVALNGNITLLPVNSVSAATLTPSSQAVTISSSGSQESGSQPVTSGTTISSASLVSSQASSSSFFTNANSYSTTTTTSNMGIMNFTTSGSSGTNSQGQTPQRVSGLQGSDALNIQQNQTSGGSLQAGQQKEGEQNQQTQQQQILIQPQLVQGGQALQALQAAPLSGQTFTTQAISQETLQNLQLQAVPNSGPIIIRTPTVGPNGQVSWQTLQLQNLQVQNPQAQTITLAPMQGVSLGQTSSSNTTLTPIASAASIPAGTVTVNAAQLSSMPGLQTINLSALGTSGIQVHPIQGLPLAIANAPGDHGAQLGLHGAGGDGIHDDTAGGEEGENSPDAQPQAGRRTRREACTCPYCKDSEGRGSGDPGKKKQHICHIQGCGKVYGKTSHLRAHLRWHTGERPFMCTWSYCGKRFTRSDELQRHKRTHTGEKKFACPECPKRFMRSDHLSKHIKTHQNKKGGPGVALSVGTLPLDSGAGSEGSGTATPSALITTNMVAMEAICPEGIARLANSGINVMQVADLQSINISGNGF
Summary of the method: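 Read-out is reporter transcript level, measured by RT-PCR and fluorescent capillary electrophoresis after 24 h chemical treatment. System: transiently transfected HepG2 cells reporting endogenous transcription factor activity; gain or loss fitted against DMSO baseline.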

[7] = ATG_SREBP_CIS: Attagene CIS-FACTORIAL HepG2 Assay for human Sterol Regulatory Element Binding (SREBP) (AID 2282962); details: HepG2 Attagene cis-factorial SREBP reporter, mRNA; actives raise or lower the signal
Summary of the method: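 Transfected HepG2 (cis-regulated reporter library, endogenous TFs) → compound 24 h → total RNA → oligo(dT) RT → reporter-specific PCR → FAM primer extension, HpaI cut → CE fluorescence. Fit bidirectional vs DMSO.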

[8] = molecular target: Signal transducer and activator of transcription 3 (Homo sapiens) (UniProt P40763); assay: ATG_STAT3_CIS: Attagene CIS-FACTORIAL HepG2 Assay for human Signal Transducer and Activator of Transcription 3 (STAT3) (AID 2282963); details: HepG2, Attagene cis-factorial STAT3 reporter transcription; actives raise or lower the signal
Chain of Signal transducer and activator of transcription 3 (Homo sapiens) (P40763 whole entry, looked up): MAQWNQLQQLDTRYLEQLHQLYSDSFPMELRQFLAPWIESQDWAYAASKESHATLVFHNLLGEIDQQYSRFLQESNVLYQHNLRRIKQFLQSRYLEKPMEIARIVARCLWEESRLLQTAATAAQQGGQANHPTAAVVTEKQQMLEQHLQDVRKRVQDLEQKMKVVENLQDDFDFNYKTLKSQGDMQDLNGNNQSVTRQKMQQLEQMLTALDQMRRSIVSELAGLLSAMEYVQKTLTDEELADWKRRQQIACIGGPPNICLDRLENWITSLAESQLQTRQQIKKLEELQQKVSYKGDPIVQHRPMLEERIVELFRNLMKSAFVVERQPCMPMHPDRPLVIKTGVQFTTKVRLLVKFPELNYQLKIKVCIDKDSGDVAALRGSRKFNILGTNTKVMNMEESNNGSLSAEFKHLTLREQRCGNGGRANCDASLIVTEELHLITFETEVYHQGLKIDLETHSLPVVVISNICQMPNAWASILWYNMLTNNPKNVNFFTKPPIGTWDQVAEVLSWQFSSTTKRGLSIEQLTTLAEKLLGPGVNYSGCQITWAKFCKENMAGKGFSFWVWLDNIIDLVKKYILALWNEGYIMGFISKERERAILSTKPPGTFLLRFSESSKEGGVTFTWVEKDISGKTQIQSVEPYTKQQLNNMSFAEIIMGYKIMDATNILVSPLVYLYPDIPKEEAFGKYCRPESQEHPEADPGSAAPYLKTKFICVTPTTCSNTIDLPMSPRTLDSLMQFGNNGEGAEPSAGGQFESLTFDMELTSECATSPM
Summary of the method: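 Transcript-level reporter assay. HepG2 transient MRTU transfection, 24 h exposure, fluorescence detection after RT-PCR and CE; DMSO baseline.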

[9] = ATG_TA_CIS: Attagene CIS-FACTORIAL HepG2 Assay for human TA Basal Promoter (AID 2282964); details: HepG2 Attagene CIS-factorial TA basal promoter reporter; actives raise or lower the signal
Summary of the method: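 HepG2 cells transiently transfected with multiple reporter units under cis promoter elements, reporting endogenous transcription factor activity; this endpoint tracks the TA basal promoter as background control. Reporter mRNA after 24 h dosing measured by RT-PCR/capillary electrophoresis; bidirectional fits versus DMSO.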

[10] = ATG_TCF_b_cat_CIS: Attagene CIS-FACTORIAL HepG2 Assay for human T-Cell-Factor with beta-catenin (TCF/b-cat) (AID 2282965); details: HepG2 TCF/beta-catenin cis-reporter transcription, actives raise or lower the signal
Summary of the method: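 HepG2 cells transiently transfected with multiple cis-promoter-regulated reporter transcription units, so endogenous transcription factor activity is measured. Reporter mRNA read 24 hours after dosing by RT-PCR, fluorescent labelling and capillary electrophoresis; bidirectional fitting against DMSO.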

[11] = ATG_TAL_CIS: Attagene CIS-FACTORIAL HepG2 Assay for human TAL Basal Promoter (AID 2282966); details: HepG2 Attagene cis-factorial TAL promoter reporter; actives raise or lower the signal;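 further: background control endpoint measuring basal TAL promoter reporter mRNA not a specific factor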
Summary of the method: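 In this cell-based multiplex, HepG2 liver cells bearing cis-promoter reporter constructs are dosed for 24 hours. Total RNA is reverse-transcribed and amplified, labelled fragments are sized by capillary electrophoresis, and signal changes are fitted bidirectionally versus DMSO.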

[12] = ATG_TGFb_CIS: Attagene CIS-FACTORIAL HepG2 Assay for human Transforming Growth Factor (TGF) (AID 2282967); details: HepG2 Attagene CIS TGFb reporter, mRNA transcription; actives raise or lower the signal
Summary of the method: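 HepG2 cells transiently transfected with cis-promoter-driven multiple reporter units measure endogenous TF activity; reporter mRNA quantified at 24 h by RT-PCR, FAM labeling, HpaI digestion and capillary electrophoresis. Bidirectional fit vs DMSO.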

[13] = ATG_VDRE_CIS: Attagene CIS-FACTORIAL HepG2 Assay for human Vitamin D Receptor Element (VDRE) (AID 2282968); details: HepG2 VDRE cis-reporter transcription, actives raise or lower the signal
Summary of the method: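 RT-PCR/CE readout of reporter mRNA; HepG2, transient transfection, 24 h dosing; DMSO baseline; bidirectional analysis.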

[14] = molecular target: X-box-binding protein 1 (Homo sapiens) (UniProt P17861); assay: ATG_Xbp1_CIS: Attagene CIS-FACTORIAL HepG2 Assay for human X-box Binding Protein 1 (XBP1) (AID 2282972); details: HepG2 XBP1 cis-element reporter, Attagene multiplex; actives raise or lower the signal
Chain of X-box-binding protein 1 (Homo sapiens) (P17861 whole entry, looked up): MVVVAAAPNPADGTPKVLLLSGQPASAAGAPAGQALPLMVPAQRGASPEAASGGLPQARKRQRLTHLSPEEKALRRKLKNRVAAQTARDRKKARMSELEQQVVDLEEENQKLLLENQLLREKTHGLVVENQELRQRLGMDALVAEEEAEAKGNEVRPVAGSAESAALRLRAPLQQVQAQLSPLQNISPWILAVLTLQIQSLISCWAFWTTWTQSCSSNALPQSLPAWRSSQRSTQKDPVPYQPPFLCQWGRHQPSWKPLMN
Summary of the method: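 HepG2, transient MRTU transfection (cis-promoter driven), 24 h compound exposure. Total RNA → oligo(dT) RT → PCR → 6-FAM labeling → HpaI cut → CE. Bidirectional fit vs DMSO.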

[15] = ATG_M_19_TRANS: Attagene TRANS-FACTORIAL HepG2 Assay for M19 Transcription Factor (Internal Marker) (AID 2282974; active means hit-call score of the fitted dose curve at least 0.9, where 1 is the maximum); details: HepG2 Attagene TRANS-FACTORIAL M19 internal marker reporter
Summary of the method: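 Background-control readout: after 24 h chemical exposure of transfected HepG2 carrying GAL4-driven reporter units, RNA was reverse-transcribed, amplified, fluorescently labeled and sized by capillary electrophoresis; gain-of-signal fit against DMSO.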

[16] = ATG_GAL4_TRANS: Attagene TRANS-FACTORIAL HepG2 Assay for GAL4 (Internal Marker) (AID 2282976; active means hit-call score of the fitted dose curve at least 0.9, where 1 is the maximum); details: HepG2 Attagene TRANS GAL4 internal marker reporter
Summary of the method: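 RT-PCR/capillary electrophoresis readout of reporter mRNA. HepG2, transient MRTU transfection (GAL4-UAS reporters), 24 h compound exposure. Background-control endpoint, positive direction vs DMSO baseline.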

[17] = molecular target: Nuclear receptor subfamily 1 group I member 3 (Homo sapiens) (UniProt Q14994); assay: ATG_CAR_TRANS: Attagene TRANS-FACTORIAL HepG2 Assay for human Constitutive Androstane Receptor (CAR) (AID 2282969; active means hit-call score of the fitted dose curve at least 0.9, where 1 is the maximum;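 further: activators raise reporter mRNA above DMSO so AC50 marks induction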); details: HepG2 Attagene TRANS-FACTORIAL CAR reporter
Chain of Nuclear receptor subfamily 1 group I member 3 (Homo sapiens) (Q14994 whole entry, looked up, the tested form may be a part): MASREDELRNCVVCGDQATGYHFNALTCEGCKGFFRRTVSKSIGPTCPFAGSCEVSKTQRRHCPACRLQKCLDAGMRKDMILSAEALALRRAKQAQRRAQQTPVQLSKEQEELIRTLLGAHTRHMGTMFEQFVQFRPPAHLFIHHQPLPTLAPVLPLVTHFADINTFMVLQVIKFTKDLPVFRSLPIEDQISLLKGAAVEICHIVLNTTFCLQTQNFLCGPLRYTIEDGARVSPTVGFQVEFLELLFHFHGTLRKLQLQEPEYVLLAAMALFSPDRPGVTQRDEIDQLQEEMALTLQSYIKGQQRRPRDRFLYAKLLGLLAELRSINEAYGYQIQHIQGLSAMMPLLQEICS
Summary of the method: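 HepG2 cells transiently transfected with multiplexed GAL4-UAS reporter units expressing chimeric NR-Gal4 proteins; compound exposure 24 h. Reporter mRNA measured by RT-PCR, 6-FAM labelling, HpaI digestion and capillary electrophoresis; gain-of-signal fitted against DMSO baseline.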

[18] = molecular target: Estrogen receptor (Homo sapiens) (UniProt P03372); assay: ATG_ERa_TRANS: Attagene TRANS-FACTORIAL HepG2 Assay for human Estrogen Receptor alpha (ERa) (AID 2282970; active means hit-call score of the fitted dose curve at least 0.9, where 1 is the maximum); details: HepG2 Attagene TRANS ERa GAL4 reporter, mRNA
Chain of Estrogen receptor (Homo sapiens) (P03372 whole entry, looked up, the tested form may be a part): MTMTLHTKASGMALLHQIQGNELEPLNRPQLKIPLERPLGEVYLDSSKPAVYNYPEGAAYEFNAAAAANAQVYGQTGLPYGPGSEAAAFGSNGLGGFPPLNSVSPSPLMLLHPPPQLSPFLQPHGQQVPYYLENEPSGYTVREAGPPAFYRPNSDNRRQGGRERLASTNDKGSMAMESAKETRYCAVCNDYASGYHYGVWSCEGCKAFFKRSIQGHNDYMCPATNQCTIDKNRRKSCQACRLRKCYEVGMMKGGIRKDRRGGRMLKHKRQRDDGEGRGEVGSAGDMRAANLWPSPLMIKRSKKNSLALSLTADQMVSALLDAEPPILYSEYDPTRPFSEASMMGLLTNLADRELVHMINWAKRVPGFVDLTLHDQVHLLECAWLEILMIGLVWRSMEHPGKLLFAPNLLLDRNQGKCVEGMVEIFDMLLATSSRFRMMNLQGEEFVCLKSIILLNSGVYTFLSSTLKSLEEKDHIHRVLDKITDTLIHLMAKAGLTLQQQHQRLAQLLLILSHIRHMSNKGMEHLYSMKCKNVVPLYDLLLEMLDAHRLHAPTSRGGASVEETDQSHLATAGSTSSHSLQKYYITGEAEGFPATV
Summary of the method: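 After 24 h of compound treatment, RNA from HepG2 cells bearing transfected GAL4-UAS reporter constructs is converted to cDNA, amplified and fluorescently labelled. Capillary electrophoresis resolves the ERa-linked reporter; DMSO serves as negative control.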

[19] = molecular target: Steroid hormone receptor ERR1 (Homo sapiens) (UniProt P11474); assay: ATG_ERRa_TRANS: Attagene TRANS-FACTORIAL HepG2 Assay for human Estrogen-Related Receptor alpha (ERRa) (AID 2282971; active means hit-call score of the fitted dose curve at least 0.9, where 1 is the maximum); details: HepG2 Attagene TRANS reporter, ERRa transactivation
Chain of Steroid hormone receptor ERR1 (Homo sapiens) (P11474 whole entry, looked up, the tested form may be a part): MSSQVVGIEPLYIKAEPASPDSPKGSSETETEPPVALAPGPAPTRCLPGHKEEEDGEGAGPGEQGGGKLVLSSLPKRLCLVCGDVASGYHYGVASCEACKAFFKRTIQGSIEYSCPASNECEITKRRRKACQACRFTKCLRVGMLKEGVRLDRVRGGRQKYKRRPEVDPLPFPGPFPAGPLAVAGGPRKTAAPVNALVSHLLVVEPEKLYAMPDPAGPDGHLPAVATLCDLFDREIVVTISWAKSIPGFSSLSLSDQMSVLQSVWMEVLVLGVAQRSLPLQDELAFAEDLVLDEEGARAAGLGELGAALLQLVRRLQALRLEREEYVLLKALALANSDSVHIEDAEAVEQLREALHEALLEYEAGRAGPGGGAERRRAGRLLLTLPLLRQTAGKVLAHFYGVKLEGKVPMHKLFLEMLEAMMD
Summary of the method: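 Transfected HepG2, 24 h dosing, ERRa-Gal4 chimera driving GAL4-UAS reporter. Readout: reporter mRNA via RT-PCR plus capillary electrophoresis (fluorescence). Positive direction vs DMSO control.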

[20] = molecular target: Estrogen-related receptor gamma (Homo sapiens) (UniProt P62508); assay: ATG_ERRg_TRANS: Attagene TRANS-FACTORIAL HepG2 Assay for human Estrogen-Related Receptor gamma (ERRg) (AID 2282977; active means hit-call score of the fitted dose curve at least 0.9, where 1 is the maximum;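 further: hits increase reporter signal over DMSO so potencies reflect activators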); details: HepG2 Attagene TRANS reporter, ERRg transactivation
Chain of Estrogen-related receptor gamma (Homo sapiens) (P62508 whole entry, looked up, the tested form may be a part): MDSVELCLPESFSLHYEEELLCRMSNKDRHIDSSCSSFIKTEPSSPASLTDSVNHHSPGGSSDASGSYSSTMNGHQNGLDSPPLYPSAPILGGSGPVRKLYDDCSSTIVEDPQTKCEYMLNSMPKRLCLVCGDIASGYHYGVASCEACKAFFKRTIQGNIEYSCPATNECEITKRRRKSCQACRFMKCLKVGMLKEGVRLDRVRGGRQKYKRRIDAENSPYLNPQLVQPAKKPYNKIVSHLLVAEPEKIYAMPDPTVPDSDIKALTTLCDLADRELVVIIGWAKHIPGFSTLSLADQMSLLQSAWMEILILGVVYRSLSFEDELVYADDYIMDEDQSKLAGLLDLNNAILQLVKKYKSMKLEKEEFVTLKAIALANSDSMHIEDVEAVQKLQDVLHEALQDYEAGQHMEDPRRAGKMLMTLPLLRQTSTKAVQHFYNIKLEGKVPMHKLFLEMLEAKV
Summary of the method: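 Transfect HepG2 with multiple GAL4-UAS reporter transcription units; dose chemicals 24 h; isolate RNA, reverse-transcribe with oligo(dT), PCR-amplify, label with 6-FAM, digest with HpaI; size fragments by capillary electrophoresis. DMSO serves as negative control.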

For O=C(Oc1ccccc1)c1cccc(C(=O)Oc2ccccc2)c1, the outcome [1] was “inactive”, the outcome [2] was “inactive” and the AC50 [3] was 104 µM (active). For the same compound, the outcome [4] was “inactive”, the outcome [5] was “inactive” and the outcome [6] was “inactive”. The outcome [7] was “inactive”, the outcome [8] was “inactive” and the outcome [9] was “inactive”. The outcome [10] was “inactive”, the outcome [11] was “inactive” and the outcome [12] was “inactive”. For the same compound, the outcome [13] was “inactive”, the outcome [14] was “inactive” and the outcome [15] was “inactive”. For the same compound, the outcome [16] was “inactive”.

With CCCCC(CC)CO (stereo unspecified) the outcome [1] was “inactive”, the AC50 [2] was 27.5 µM (active) and the outcome [3] was “inactive”. The outcome [4] was “inactive”, the outcome [5] was “inactive” and the outcome [6] was “inactive”. For the same compound, the outcome [7] was “inactive”, the outcome [8] was “inactive” and the outcome [9] was “inactive”. The outcome [10] was “inactive”, the outcome [11] was “inactive” and the outcome [12] was “inactive”. The outcome [13] was “inactive”, the outcome [17] was “inactive” and the outcome [14] was “inactive”.

For CSc1ccc(Oc2ccc(S(N)(=O)=O)cc2CN(C)C)cc1C, the outcome [1] was “inactive”, the AC50 [2] was 9.66 µM (active) and the outcome [3] was “inactive”. For the same compound, the outcome [4] was “inactive”, the outcome [5] was “inactive” and the outcome [6] was “inactive”. The AC50 [7] was 23.4 µM (active), the outcome [8] was “inactive” and the outcome [9] was “inactive”. For the same compound, the AC50 [10] was 55 µM (active), the outcome [11] was “inactive” and the outcome [12] was “inactive”. The AC50 [13] was 29.8 µM (active), the outcome [17] was “inactive” and the outcome [18] was “inactive”. The outcome [14] was “inactive”, the outcome [15] was “inactive” and the outcome [16] was “inactive”.

For O=C(N[C@@H](c1ccccc1)[C@@H]1CCCCN1)c1cccc(C(F)(F)F)c1Cl, the AC50 [1] was 33 µM (active), the AC50 [2] was 8.23 µM (active) and the outcome [3] was “inactive”. For the same compound, the outcome [4] was “inactive”, the AC50 [5] was 33 µM (active) and the AC50 [6] was 42.7 µM (active). The outcome [8] was “inactive”, the outcome [9] was “inactive” and the AC50 [10] was 16.6 µM (active). The outcome [11] was “inactive”, the outcome [12] was “inactive” and the AC50 [13] was 20.4 µM (active). The outcome [18] was “inactive”, the outcome [19] was “inactive” and the AC50 [14] was 33 µM (active). The outcome [16] was “inactive” and the outcome [20] was “inactive”.
